Source: PubChem BioAssay (NCATS)
Where “and” joins values, the source holds several entries; their conditions need not be identical. Equal values may be shown once. Results filed as inconclusive are left out. Calls of active or inactive are those of the source. Calls come from the whole dose curve; as a rule, active = well fitted curve in the direction sought with a large enough effect; inconclusive = small, poorly fitted or top-dose-only effect, or another doubt; inactive = no such curve, though single readings can be large; an effect the other way counts as inactive or inconclusive.

How the values were obtained:
[1] = target: Cellular tumor antigen p53 (Homo sapiens) (UniProt P04637); assay: Primary qHTS for small molecule compounds that upregulate eGFP-tagged delta133p53alpha (in N-terminal) cells. (AID 2060322); conditions: NCI-H358 eGFP-delta133p53alpha fluorescence, 24 h; activation: hits give high values; note: nearly all actives have a fitted effect of over 75% in size; note: potency is the fitted concentration of half-maximal effect;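 for activation: cells pre-induced with doxycycline then dosed without doxycycline; 0% = DMSO vehicle and 100% = reference activator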
Outline: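 NCI-H358 cells pre-induced 24 h with 10 ng/ml doxycycline for eGFP-delta133p53alpha, plated dox-free and exposed 24 h at 37C to titrated compounds. Fixed, Hoechst-stained; gated GFP peak intensity by laser scanning cytometry, normalized to DMSO (0%) and 57.5 uM 5-azacytidine (100%).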

[2] = target: Aldehyde dehydrogenase, mitochondrial (Homo sapiens) (UniProt P05091); assay: qHTS for Inhibitors of the Aldehyde Dehydrogenase Family (ALDH2) Primary screen (AID 2061308); conditions: ALDH2 enzyme inhibition qHTS, 1536-well; series mostly up to 56 µM;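 note: plate controls were vehicle for no effect and reference inhibitor for full effect; nearly all actives have a fitted effect of over 55% in size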
[3] = target: Retinaldehyde dehydrogenase 3 (Homo sapiens) (UniProt P47895); assay: qHTS for Inhibitors of the Aldehyde Dehydrogenase Family (ALDH1A3) Primary screen (AID 2061315); conditions: ALDH inhibition qHTS; series mostly up to 56 µM;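 note: plate controls were DMSO vehicle for no effect and reference inhibitor for full effect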
[4] = BET inhibitor-based combinations targeting novel dependencies in MECOM-rearranged (r) AML: SET-2 cell line (AID 2202231); conditions: SET-2 AML cells viability, CellTiter-Glo luminescence, 48 h; viability: hits give low values, concentration not given here; note: nearly all actives have a fitted effect of over 35% in size; note: potency is the fitted concentration of half-maximal effect;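 for viability: plate controls were DMSO treated cells for no effect and wells without cells for full effect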
Outline: (§1)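 500 cells/well; 11-pt dose curve; 48 h, standard incubator; CellTiter-Glo luminescence after 15 min RT; DMSO/empty-well normalization; AUC plus Z-AUC (mean-centered within each line).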

[5] = BET inhibitor-based combinations targeting novel dependencies in MECOM-rearranged (r) AML: MV-4-11 cell line (AID 2202233); conditions: MV-4-11 AML viability, CellTiter-Glo luminescence, 48 h; series mostly up to 46 µM; note: nearly all actives have a fitted effect of over 45% in size; note: potency is the fitted concentration of half-maximal effect;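 for viability, % of control: plate controls were DMSO for no effect and blank wells for full effect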
Outline: (§2)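 Cells were plated at 500 per well and exposed to each drug across an 11-point dose range for 48 hr at standard incubator conditions. Viability was read by CellTiter-Glo luminescence, and activity was expressed as AUC and per-cell-line Z-transformed AUC.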

[6] = BET inhibitor-based combinations targeting novel dependencies in MECOM-rearranged (r) AML: HNT-34 cell line (AID 2202234); conditions: HNT-34 AML viability, CellTiter-Glo luminescence, 48 h; series mostly up to 46 µM; note: nearly all actives have a fitted effect of over 35% in size; note: potency is the fitted concentration of half-maximal effect;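 for viability (% of control): plate controls were vehicle wells for no effect and cell-free wells for full effect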
Outline: as §2

[7] = BET inhibitor-based combinations targeting novel dependencies in MECOM-rearranged (r) AML: UCSD-AML1 cell line (AID 2202235); conditions: UCSD-AML1 AML cells viability, CellTiter-Glo, 48 h; series mostly up to 46 µM; note: nearly all actives have a fitted effect of over 40% in size; note: potency is the fitted concentration of half-maximal effect;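 for viability (% of control): plate controls were DMSO vehicle wells for no effect and blank wells for full effect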
Outline: as §2

[8] = BET inhibitor-based combinations targeting novel dependencies in MECOM-rearranged (r) AML: AML-194 cell line (AID 2202237; note: nearly all actives have a fitted effect of over 40% in size; note: potency is the fitted concentration of half-maximal effect;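 for viability (% of control): plate controls were vehicle wells for no effect and wells without cells for full effect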); conditions: AML-194 (MECOM-r AML) viability, CellTiter-Glo, 48 h; series mostly up to 46 µM
Outline: as §1

[9] = BET inhibitor-based combinations targeting novel dependencies in MECOM-rearranged (r) AML: AML-191 cell line (AID 2202236; note: nearly all actives have a fitted effect of over 35% in size; note: potency is the fitted concentration of half-maximal effect;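 for viability (% of control): plate controls were vehicle wells for no effect and wells without cells for full effect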); conditions: AML-191 viability, CellTiter-Glo luminescence, 48 h; series mostly up to 46 µM
Outline: as §1

Sequence of Cellular tumor antigen p53 (Homo sapiens) (P04637 whole entry, looked up): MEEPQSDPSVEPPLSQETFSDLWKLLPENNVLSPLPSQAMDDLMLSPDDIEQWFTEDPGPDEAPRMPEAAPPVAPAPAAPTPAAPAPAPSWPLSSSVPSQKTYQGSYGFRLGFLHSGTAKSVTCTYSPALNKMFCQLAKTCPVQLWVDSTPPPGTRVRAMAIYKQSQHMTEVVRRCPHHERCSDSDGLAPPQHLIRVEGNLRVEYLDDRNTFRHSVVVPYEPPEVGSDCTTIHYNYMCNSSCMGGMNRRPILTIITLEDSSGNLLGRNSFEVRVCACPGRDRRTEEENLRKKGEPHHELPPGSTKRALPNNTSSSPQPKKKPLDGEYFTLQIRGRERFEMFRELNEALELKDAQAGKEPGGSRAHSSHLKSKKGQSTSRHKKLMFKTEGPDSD

CC(C)NC(=O)N1CC[C@H](N=C2Nc3cc(F)ccc3N(CC(F)F)c3ccc(Cl)cc32)C1
inactive: activation [1] 4.33% | Potency [2] | Potency [3] | viability [4] 109% | viability, % of control [5] 94.7% [at 8.46 µM] | viability (% of control) [6] 99.5% [at 8.46 µM] | viability (% of control) [7] 104% [at 8.46 µM] | viability (% of control) [8] 93.8% [at 8.46 µM]

Clc1ccc(Nc2nnc(Cc3ccncc3)c3ccccc23)cc1
inactive: activation [1] -10.3% and 9.21% and -17% | Potency [2] | Potency [3] | viability [4] 91.3% | Potency [6] | Potency [9] | Potency [8]

COc1ccc(-c2cnc3c(-c4cccc5ncccc45)cnn3c2)cc1
active: Potency [5] 7.42 µM
inactive: activation [1] 16.1% | Potency [2] | Potency [3] | viability [4] 119% | Potency [7] | Potency [9] | Potency [8]

CCN(CCO)CCCOc1ccc2c(Nc3cc(CC(=O)Nc4cccc(F)c4)[nH]n3)ncnc2c1
active: Potency [5] 0.0525 µM | Potency [9] 0.0934 µM
inactive: activation [1] -6.72% and 29.5% | Potency [2] | Potency [3] | viability [4] 100%

Cn1ncnc1[C@H]1c2n[nH]c(=O)c3cc(F)cc(c23)N[C@@H]1c1ccc(F)cc1
inactive: activation [1] -4.3% and 20.1% | Potency [2] | Potency [3]
active: Potency [4] 3.72 µM | Potency [5] 0.0332 µM | Potency [9] 1.86 µM

CC(C)[C@H](CO)Nc1nc(Nc2ccc(C(=O)O)c(Cl)c2)c2ncn(C(C)C)c2n1
inactive: activation [1] 6.33% | Potency [2] | Potency [3] | viability [4] 109% | Potency [6] | Potency [7] | Potency [9] | Potency [8]

NC(=O)c1cnc(-c2ccc(C3(N)CCC3)cc2)c(-c2ccccc2)c1
active: Potency [5] 3.32 µM | Potency [7] 1.32 µM
inactive: activation [1] 29% and -2.68% | Potency [2] | Potency [3] | viability [4] 104% | Potency [9] | Potency [8]

Cc1c(C)n(Cc2ccc(-c3ccccc3C(=O)O)cc2)c2ccc(C(=O)N[C@@H](C)c3ccc([N+](=O)[O-])cc3)cc12
inactive: activation [1] 21.3% and -1.79% | Potency [2] | Potency [3] | viability [4] 111% | Potency [6] | Potency [7] | Potency [9] | Potency [8]

O=c1[nH]c(-c2ccc(C(F)(F)F)cc2)nc2c1CSCC2
inactive: activation [1] 25.7% and -15.7% | Potency [2] | Potency [3] | viability [4] 95.3% | Potency [6] | Potency [7] | Potency [9] | Potency [8]

Cn1ncc(Cl)c1-c1cc(C(=O)N[C@H](CN)Cc2cccc(F)c2)sc1Cl
inactive: Potency [2] | Potency [3]
active: Potency [1] 30.1 µM | Potency [4] 9.34 µM | Potency [6] 16.6 µM | Potency [9] 16.6 µM | Potency [8] 18.6 µM

O=C(Nc1ccc(F)c(C(F)(F)F)c1)Nc1nnc(-c2ccncc2)s1
inactive: activation [1] -20.5% and 5% | Potency [2] | Potency [3] | viability [4] 100% | Potency [6] | Potency [7] | Potency [8]

CN(C)C(=O)c1ccc(S(=O)(=O)c2ccc(NC(=O)[C@@](C)(O)C(F)(F)F)c(Cl)c2)cc1
active: Potency [4] 7.42 µM | Potency [5] 4.68 µM
inactive: activation [1] 17.9% and -11.6% | Potency [2] | Potency [3] | Potency [7]

COc1cc2nccc(Oc3ccc(NC(=O)NC4CC4)c(Cl)c3)c2cc1C(N)=O
inactive: Potency [2] | Potency [3] | Potency [8]
active: Potency [1] 26.9 µM | Potency [4] 18.6 µM | Potency [5] 2.09 µM | Potency [6] 9.34 µM | Potency [9] 20.9 µM

Cc1cc(CS(=O)(=O)c2ccccc2)cc(OCc2ccc(CN3CCC[C@@H]3CO)cc2)c1
inactive: activation [1] 3.67% | Potency [2] | Potency [3] | viability [4] 87.8%
active: Potency [5] 10.5 µM | Potency [8] 18.6 µM

COc1cccc(OCCCN)c1-c1cc(Nc2cnc(C#N)cn2)n[nH]1
inactive: Potency [2] | Potency [3]
active: Potency [1] 26.9 µM | Potency [4] 0.059 µM | Potency [6] 0.059 µM | Potency [7] 0.0093 µM | Potency [9] 0.0235 µM

Cn1cnc(-c2cc3nccc(Oc4ccc(NC(=S)NC(=O)Cc5ccccc5)cc4F)c3s2)c1
active: Potency [6] 3.72 µM
inactive: activation [1] -7.76% and 19.6% | Potency [2] | Potency [3] | viability [4] 78.9%

Cn1cc(-c2ccc3c(c2)CCN3C(=O)Cc2cccc(C(F)(F)F)c2)c2c(N)ncnc21
active: Potency [5] 9.34 µM | Potency [9] 18.6 µM
inactive: activation [1] -11.6% | Potency [2] | Potency [3] | viability [4] 105% | Potency [8]
